Each structure is given as a SMILES string. The campaign covered roughly 52,000 compounds. About 4,300 (8.3%) were called active. Rule as the data show it: active = survival mostly below about 52% (no sharp cut-off); inactive = mostly above about 56%. The entries come from a sample that favours actives as a whole.

The subject of this assay is DeltatarO mutant. Kind of assay: growth inhibition of S. aureus wild type versus tarO mutant, primary screen, teichoic acid synthesis inhibitors, RN4220, OD600 (AID 463173). To be noted: OD600, 18 h, hits give low values, screened at 18.75 µg/mL (by protocol).
For `Cc1ccc(CNC(=O)C(C(C)C)N2Cc3ccccc3C2=O)cc1` (stereo not given), the survival is 73% (inactive).
The result for `COc1ccc2c(c1)cc1c(=O)n(CC(=O)NCCCOC(C)C)nc(C)n12` reads 80% (inactive); that for `COc1ccc(Nc2c3c(nc4ccc(NC(=O)/C=C/c5cccc(OC)c5OC)cc24)CCCC3)cc1OC`, 66% (inactive).
As to `CCOc1ccccc1CNC(=O)CCCn1c(=O)c2cccn2c2ccc(F)cc21`, the survival was 33% (active).
Turning to `O=C(Nc1ccc(F)cc1F)c1cc2c(=O)n3ccccc3nc2s1`, the survival was 75% (inactive).
The result for `COc1ccccc1CNC(=O)CN1C(=O)CCCc2ccccc21` reads 94% (inactive); that for `COc1ccc(-n2c(SCc3ccccc3F)nc3c([nH]c4ccccc43)c2=O)cc1OC`, 68% (inactive).
Consider `CCN(CC)C(=O)CSc1nnc(Cc2ccccc2)n1CC`, for which the survival was 50% (inactive).
In the case of `COc1ccc(C2CC(=O)NC(NC(=O)c3ccc(Br)cc3)=N2)c(OC)c1OC` (stereo not given), the survival is 86% (inactive).
With `COc1ccc(-c2cn3c(n2)sc2cc(C(=O)NCCCc4ccccc4)ccc23)cc1`, the survival was 65% (inactive).
In the case of `Cc1cc(N2CCN(C)CC2)nc2ccc(NC(=O)c3ccc(C(C)(C)C)cc3)cc12`, the survival is -3% (active).
As to `COc1ccc(OCc2nnc(SCC(=O)NCc3ccco3)o2)cc1`, the survival is 85% (inactive).
The result for `CCOc1ccc(NCc2n[nH]c(=S)n2-c2ccc(C)cc2)cc1` reads 90% (inactive).
For the compound `O=C1CN(C(=O)COc2ccccc2)C(c2ccc(F)cc2)c2cc(Br)ccc2N1` (stereo not given), the survival was 33% (active).
In the case of `COc1ccc(/C=C(\C#N)c2nc3ccccc3n2C)c(OC)c1`, the survival is 29% (active).
To `CN(C)S(=O)(=O)c1ccc(S(=O)(=O)N(Cc2ccccc2F)C2CC2)cc1` belongs 91% (inactive); to `CCOc1ccc(C2CC(=O)c3c([nH]c(C(=O)OCCOc4ccccc4)c3C)C2)cc1` (stereo not given), 72% (inactive); to `N#Cc1ccc(NC(=O)CNCC2CCCCC2)cc1`, 100% (inactive).
`CCc1ccccc1NC(=O)CSc1nnc(-c2cc(OC)c(OC)c(OC)c2)o1`: the survival is 111% (inactive).
`CC(=O)c1ccc(NC(=O)C2=CC(c3ccc4c(c3)OCO4)=NS(=O)(=O)N2C)cc1`: the survival was 103% (inactive).
For the compound `O=C(NCCN1CCCCC1)c1ccc(Cn2c(SCc3cccc(F)c3)nc3cccnc32)cc1`, the survival is 103% (inactive).
As to `CC(=O)Nc1nonc1-c1nnc(SCC(=O)Nc2c(C)cccc2C)n1-c1ccccc1`, the survival was 56% (inactive).
As for `Cc1ccc(CNc2cc(C)nc3nc(-c4ccc(C)cc4)nn23)cc1`, the survival is 69% (inactive).
Take `CCOC(=O)Cn1c2[n+](c3ccccc31)CC(O)CS2` (stereo not given): the survival is 72% (inactive).
To `Cc1ccc(NC(=O)CSc2nnc(-c3cc4occc4n3C)n2-c2ccccc2C)c(C)c1` belongs 88% (inactive).
Consider `Cc1ccccc1NS(=O)(=O)c1nnc(NC(=O)c2ccc(Cl)cc2)s1`, for which the survival was 41% (active).
On to `N#Cc1nc(-c2ccc(COc3ccc(Cl)cc3)o2)oc1N1CCN(c2ccccc2)CC1`, for which the survival is 64% (inactive).
For `CCc1cccc(NC(=O)CC2Oc3ccc(C)cc3NC2=O)c1` (stereo not given), the survival was 79% (inactive).
As for `CCCc1nn2c(=O)cc(COC(=O)c3ccco3)nc2s1`, the survival was 77% (inactive).
`COc1cccc(C2C3CN(C(C)=O)CC=C3C(C#N)=C(N)C2(C#N)C#N)c1` (stereo not given): the survival was 93% (inactive).
`COc1cc2nc(Nc3cccc(C)c3)nc(N)c2cc1OC`: the survival is 67% (inactive).
To `COc1ccc(-c2cc(C(F)(F)F)n3nc(C)c(-c4ccccc4)c3n2)cc1OC` belongs 69% (active).
The result for `Cc1cc(OCC(=O)Nc2sc3c(c2C#N)CCC(C)C3)ccc1Cl` (stereo not given) reads 78% (inactive); that for `O=C(Nc1ccc2nc(SCC(=O)N3CCOCC3)sc2c1)c1cccc(Br)c1`, 29% (active).
To `Cc1cccc(CC(=O)NC2CC(=O)N(c3ccccc3)C2)c1` (stereo not given) belongs -5% (active); to `CCn1c(=O)c2cc(C(=O)N(CCN(C)C)Cc3ccccc3)sc2c2ccccc21`, 77% (inactive); to `O=c1cc(CSc2n[nH]c(-c3ccccc3)n2)[nH]c2ccccc12`, 129% (inactive).
As to `COc1ccc(NC(=O)c2[nH]nc3c2CSc2ccccc2-3)c(OC)c1`, the survival is 49% (inactive).
To `O=C(O)c1ccc(NCc2nc3ccccc3n2CCOc2ccccc2Cl)cc1` belongs 59% (inactive); to `Cc1ccc(C2Nc3cc(C)c(C)cc3-n3c(-c4ccccc4)c4c(=O)n(C)c(=O)n(C)c4c32)o1` (stereo not given), 68% (inactive); to `C=CCSc1nsc(N)n1`, 75% (inactive).
Turning to `CCn1ccc2c(OCC(=O)NCc3ccccc3)cccc2c1=O`, the survival was 102% (inactive).
To `CCc1cccc(CC)c1-n1nnc2c(sc3nc(C)cc(C)c32)c1=O` belongs 83% (inactive); to `Cc1ccc(C(=O)Nc2ccc(NC(=O)c3cccs3)cc2)cc1C`, 66% (inactive).
Regarding `COc1ccc(-n2c(SCC(=O)N3CCCc4ccccc43)nc3c([nH]c4ccccc43)c2=O)cc1`, the survival is 101% (inactive).
For `CCOc1ccc(Nc2c(S(=O)(=O)c3ccc(Cl)cc3)cnc3ccc(OC)cc23)cc1`, the survival is 67% (inactive).
Take `Cc1ccc(Cl)cc1NC(=O)c1ccc2nc(CCc3ccccc3)oc2c1`: the survival is 69% (inactive).
To `COc1ccc(C2(CNC(=O)C(=O)Nc3cccc(C(F)(F)F)c3)CCCC2)cc1OC` belongs 102% (inactive); to `Cc1ccc(-n2nc(C)c3c(C(=O)Nc4ccc(C)cc4Cl)cc(C)nc32)cc1`, 63% (inactive); to `COC(=O)CSc1nnc2n(-c3ccccc3)c(=O)c3c4c(sc3n12)COC(C(C)C)C4` (stereo not given), 123% (inactive).
Consider `COc1ccc(NC(=O)Cn2c(=O)n(CCCC(=O)NCc3ccccc3Cl)c(=O)c3ccccc32)c(OC)c1`, for which the survival was 125% (inactive).
Consider `CC(C)Cn1c(=O)c2ccccc2n2c(CCC(=O)Nc3cccc(Cl)c3)nnc12`, for which the survival was 88% (inactive).
As for `CCc1ccc(C(=O)c2cn(CC(=O)Nc3ccc(Cl)cc3)c3cc4c(cc3c2=O)OCO4)cc1`, the survival was 146% (inactive).
For `CCOc1ccc(CCNC(=O)c2cc3c(s2)-c2c(C)cccc2OC3)cc1`, the survival was 98% (inactive).
With `CCN(CC)CCCNC(=O)CSc1nc2nc(C)c(Cc3c(F)cccc3Cl)c(C)n2n1`, the survival was 146% (inactive).
To `Cn1nc(C(=O)N2CCN(c3ccccc3F)CC2)c2c1-c1ccccc1S(=O)(=O)C2` belongs 60% (inactive); to `COc1cn(CC(=O)Nc2c(C)cc(C)cc2C)c(CN2CCCCC2)cc1=O`, 98% (inactive).
As to `CCN(c1ccccc1)S(=O)(=O)c1ccc(NC(=O)c2nc(S(C)(=O)=O)ncc2Cl)cc1`, the survival is -1% (active).
Take `CCOC(=O)C1=C(c2ccccc2)OC(N)=C(C#N)C1c1ccncc1` (stereo not given): the survival was 87% (inactive).
In the case of `COc1ccc(OCC2c3cc(OC)c(OC)cc3CCN2C(=O)c2ccc(F)cc2)cc1` (stereo not given), the survival was 94% (inactive).
`Cc1ccccc1Cn1c(=O)n(CCc2ccccc2)c(=O)c2c(C)c(C)sc21`: the survival was -6% (active).
As to `COc1cccc(C(=O)NC(=NCCc2c[nH]c3ccc(OC)cc23)Nc2nc(C)cc(C)n2)c1`, the survival is 55% (inactive).
Turning to `CCCOc1cccc(C(=O)Nc2cc(-c3ccccc3)no2)c1`, the survival is 65% (inactive).
In the case of `COc1ccc(OCC(=O)OCc2cc(=O)n3nc(-c4cccs4)sc3n2)cc1`, the survival was 94% (inactive).
In the case of `Cc1ccc(-n2nc(C)c3c(C)cc(=O)n(CC(=O)Nc4cc(Cl)ccc4C)c32)cc1`, the survival is 125% (inactive).
In the case of `COc1ccc(OC)c(NC(=O)C2CCN(S(=O)(=O)c3ccc4c(c3)CC(C)N4C(C)=O)CC2)c1` (stereo not given), the survival was 75% (inactive).
Regarding `COc1ccc(S(=O)(=O)N(CCc2ccccc2)CC(=O)Nc2cc(C)cc(C)c2)cc1OC`, the survival is 54% (inactive).
In the case of `Cc1ccc(-c2noc(-c3ccccc3NC(=O)C3CC(=O)N(c4ccc(C)cc4)C3)n2)cc1` (stereo not given), the survival is 48% (inactive).
Take `COc1cc2nc(SCc3cccc(Cl)c3)n3nc(CCn4nc(C)cc4C)nc3c2cc1OC`: the survival is 79% (inactive).
Regarding `CC(C)NC(=O)c1nn(C)c2c1CS(=O)(=O)c1ccccc1-2`, the survival is 51% (active).
The result for `O=C(Cn1ncc2c3ccccc3n(Cc3ccc(Cl)cc3)c2c1=O)NCCC1=CCCCC1` reads 89% (inactive); that for `COCCNC(=O)CSc1nc(-c2ccc(C)cc2)[nH]c1-c1ccc(OC)cc1`, 84% (inactive).
Take `COc1ccc(S(=O)(=O)c2cn(C)c3cc(N4CCCCCC4)c(F)cc3c2=O)cc1`: the survival is 86% (inactive).
In the case of `COc1ccc(CNC(=O)c2cn(-c3cccc(OC)c3)c(=O)c3ccccc23)cc1`, the survival was 67% (inactive).
The result for `CC(C)=CCc1c(O)cc(O)c2c1OC(c1ccccc1)CC2=O` (stereo not given) reads 1% (active).
The result for `Cc1ccc(N(C)S(=O)(=O)c2ccc3c(c2)C(C)(C)C(=O)N3C)cc1C` reads 80% (inactive).
The result for `CCOc1ccc(NC(=O)c2cc(=O)c3cc(CC)ccc3o2)cc1` reads 57% (inactive).
For `CCOc1ccc(N(CC)S(=O)(=O)N2CCCC(C(=O)Nc3ccc(NC(C)=O)cc3)C2)cc1` (stereo not given), the survival was 84% (inactive).
Turning to `O=C(Cn1c(=O)n(-c2ccccc2)c(=O)c2ccc(C(=O)NCc3ccc4c(c3)OCO4)cc21)Nc1ccc(Br)cc1`, the survival is 79% (inactive).
The result for `Cc1ccc(NC(=O)C(C)Sc2nc(=O)cc(N)n2-c2cccc(C)c2)cc1` (stereo not given) reads 59% (inactive); that for `COc1cc(/C=C(\C#N)c2nc3ccccc3n2C)cc(OC)c1OC`, 47% (active); that for `Cc1ccc2c(CC(=O)Nc3cccc(Cl)c3C)coc2c1`, 100% (inactive).
Turning to `CCc1c(C)c(C#N)c2nc3ccccc3n2c1Nc1cccc(C(F)(F)F)c1`, the survival is 39% (active).
As for `Cc1ccc(C)c(CN2C(=O)c3ccccc3Sc3ccc(C(=O)NC4CCCC4)cc32)c1`, the survival was 128% (inactive).
The result for `COC(=O)c1c(SCC(=O)Nc2ccccc2OC)[nH]c2ccccc2c1=O` reads 55% (inactive); that for `O=C(Nc1cc(Cl)ccc1O)c1cc(-c2ccc3c(c2)OCO3)on1`, 58% (inactive); that for `CCOc1ccccc1NC(=O)c1cc2ccc3cccnc3c2[nH]1`, 37% (active).
Take `CC1CCN(C(=O)c2cc(-c3cccc(Cl)c3)on2)CC1`: the survival is -15% (active).
For the compound `CN1CCN(CCNC(=O)c2cnn(-c3ccc(Cl)cc3)c2C2CCN(C(=O)OC(C)(C)C)CC2)CC1`, the survival was 69% (inactive).
`Cc1cccc(OCC(=O)Nc2ccc(Cl)c(-c3nc4ncccc4o3)c2)c1C`: the survival was 62% (inactive).

(Values after PubChem BioAssay AID463173 (ICCB-Longwood Screening Facility, Harvard Medical School, 2010).)
